In PubChem BioAssay (Tox21) one finds Potency and outcome data, which are given here for nine compounds.

Where “and” joins values, the source holds several entries; their conditions need not be identical. Equal values may be shown once. Inconclusive results are not listed. The source holds several records for some structures; these can differ, active in one and inactive in another. Calls of active or inactive are those of the source. Unless noted, the call rests on the fitted dose curve; in most records, active means well fitted curve in the direction sought with a large enough effect in the repeat runs; inconclusive means weak or mixed curves; inactive means no such curve, though single readings can be large; an effect the other way counts as inactive or inconclusive.

The nature of assay [1]: A CellTox Green Cytotoxicity Assay to monitor cytotoxicity in HEK293 cells - 32 hour (AID 1224881). Further: nearly all actives have a fitted effect of over 40% in size. Further: potency means the concentration at half of the fitted maximal effect. In outline: (§1)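 HEK293 cells, 600/well, were preincubated 5 hours and then exposed to compounds at 37 C for up to 40 hours. A cell-impermeant cyanine dye staining dead-cell DNA was read by fluorescence at 0, 8, 16, 24, 32 and 40 h time points.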
Assay [2] can be described thus: A CellTox Green Cytotoxicity Assay to monitor cytotoxicity in HepG2 cells - 0 hour (AID 1224882). Further: nearly all actives have a fitted effect of over 35% in size. The procedure, abridged:
(§2)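 HepG2 cells, 600/well, preincubated 5 h with CellTox Green dye, then exposed to Tox21 compounds in DMSO at 37 C for up to 40 h. Dead-cell DNA fluorescence read at the indicated time point.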

The nature of assay [3]: A CellTox Green Cytotoxicity Assay to monitor cytotoxicity in HepG2 cells - 32 hour (AID 1224883). Further: nearly all actives have a fitted effect of over 50% in size. Further: potency means the concentration at half of the fitted maximal effect. The procedure, abridged:
as §2

Assay [4] can be described thus: A CellTox Green Cytotoxicity Assay to monitor cytotoxicity in HEK293 cells - 8 hour (AID 1224884). Further: nearly all actives have a fitted effect of over 35% in size. Further: potency means the concentration at half of the fitted maximal effect. In outline: as §1
Assay [5] in a line: qHTS RealTime-Glo MT Cell Viability Assay in HepG2 cells - 16 hour (AID 1224885). Further: nearly all actives have a fitted effect of over 50% in size. Further: potency means the concentration at half of the fitted maximal effect. The procedure, abridged:
(§3)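 HepG2 cells were seeded at 600 cells/well together with NanoLuc luciferase and a cell-permeant prosubstrate, preincubated 5 h at 37 C/5% CO2, then pin-dosed with compounds in DMSO. Nonlytic luminescence from viable cells was read at each time point.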
A general note: In qHTS, concentration-response curves come from the screen itself.

Assay [6] in a line: qHTS RealTime-Glo MT Cell Viability Assay in HEK293 cells - 24 hour (AID 1224886). Further: nearly all actives have a fitted effect of over 50% in size. Further: potency means the concentration at half of the fitted maximal effect. The procedure, abridged:
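HEK293 cells were seeded at 600 cells/well together with NanoLuc luciferase and cell-permeant prosubstrate, preincubated 5 h at 37 C/5% CO2, then given compound in DMSO by pintool. Luminescence from viable-cell prosubstrate reduction was read repeatedly over 40 h.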

Assay [7] in a line: qHTS RealTime-Glo MT Cell Viability Assay in HEK293 cells - 8 hour (AID 1224887). Further: nearly all actives have a fitted effect of over 50% in size. Further: potency means the concentration at half of the fitted maximal effect. The procedure, abridged:
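600 cells/well were plated with the nonlytic NanoLuc/prosubstrate reagent, pre-incubated 5 h, then given 23 nL of compound in DMSO. Incubation at 37 C for 40 h, with luminescence from viable-cell-reduced substrate read repeatedly from 0 h.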

Assay [8] is described as follows: A CellTox Green Cytotoxicity Assay to monitor cytotoxicity in HEK293 cells - 16 hour (AID 1224888). Further: nearly all actives have a fitted effect of over 35% in size. In outline:
as §1

Assay [9] can be described thus: qHTS RealTime-Glo MT Cell Viability Assay in HepG2 cells - 0 hour (AID 1224889). Further: nearly all actives have a fitted effect of over 50% in size. In outline: as §3
Assay [10] is described as follows: A CellTox Green Cytotoxicity Assay to monitor cytotoxicity in HepG2 cells - 8 hour (AID 1224890). Further: nearly all actives have a fitted effect of over 45% in size. Further: potency means the concentration at half of the fitted maximal effect. The procedure, abridged:
as §2

Assay [11] is described as follows: qHTS assay to identify small molecule antagonists of the estrogen receptor alpha (ER-alpha) signaling pathway using the BG1 cell line in the presence of 0.1 nM 17-beta-estradiol - cell viability counter screen (AID 1259241). Further: nearly all actives have a fitted effect of over 40% in size. In outline: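 Following 5 days in phenol red-free medium with charcoal-stripped serum, VM7Luc4E2 cells received test compounds alongside 0.1 nM 17beta-estradiol (final) at 37C for 22 hr. Live cells were then quantified via protease-substrate fluorescence.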

Assay [12] in a line: qHTS assay to identify small molecule antagonists of the androgen receptor (AR) signaling pathway using the MDA cell line in the presence of 0.5 nM R1881 - cell viability counter screen (AID 1259242). Further: nearly all actives have a fitted effect of over 45% in size. Further: potency means the concentration at half of the fitted maximal effect. In outline:
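MDA-kb2 cells (MMTV-luciferase, AR/GR responsive) were treated with compounds plus 0.5 nM R1881 (final) for 16 hr at 37C, 0% CO2. Viability was then read in the same wells as live-cell protease fluorescence (CellTiter-Fluor, 30 min).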

A short description of assay [13]: qHTS assay to identify small molecule HDAC inhibitors (AID 1259364). Further: top concentration of the series differs between compounds; nearly all actives have a fitted effect of over 45% in size. The procedure, abridged:
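Wild-type HCT-116 cells, plated overnight at 37 C, exposed to compounds 2 hr at 37 C; luminogenic HDAC-Glo substrate then added 30 min at room temperature. Luminescence reports relative endogenous class I/II HDAC activity.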

The nature of assay [14]: qHTS assay to identify small molecule HDAC inhibitors - cell viability counter screen (AID 1259365). Further: nearly all actives have a fitted effect of over 50% in size. Further: potency means the concentration at half of the fitted maximal effect. In outline:
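HCT-116 wild-type, overnight attachment; 2hr drug exposure, 37C; CellTiter-Glo luminescent ATP readout after 30min RT.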

The nature of assay [15]: qHTS assay to identify small molecule agonists of the sonic hedgehog signaling (Shh) pathway - cell viability counter screen (AID 1259366). Further: nearly all actives have a fitted effect of over 50% in size. Further: potency means the concentration at half of the fitted maximal effect. In outline: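 Compounds in DMSO were pin-transferred onto 3T3 Gli1-Luc cells that had settled 4hr; plates then stood 24hr at 37C and 5% CO2. One hour before the end, CellTiter-Fluor was added and fluorescence recorded.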
Assay [16] is described as follows: qHTS assay to identify small molecule antagonists of the sonic hedgehog signaling (Shh) pathway - cell viability counter screen (AID 1259367). Further: nearly all actives have a fitted effect of over 55% in size. Further: potency means the concentration at half of the fitted maximal effect. In outline:
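Using CellTiter-Fluor, viability of Gli1-Luc reporter 3T3 cells is read by fluorescence in the wells used for the Shh luciferase assay. Treatment lasts 23 hr with conditioned medium, then reagent 1 hr at 37C.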

A short description of assay [17]: qHTS assay to identify small molecule agonists of the sonic hedgehog signaling (Shh) pathway (AID 1259368; calls by dose curve;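 further: NIH/3T3-derived 3T3Gli1-Luc cells carrying a stable Gli1-driven firefly luciferase reporter; series mostly up to about 92 µM; nearly all actives have a fitted effect of over 15% in size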). In outline: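 NIH/3T3-derived 3T3Gli1-Luc cells with stably integrated Gli1-driven firefly luciferase, 2,000 cells/well, compounds added after 4 hr. Incubated 24 hr at 37C, 5% CO2; luminescence read after 30 min with luciferase reagent at room temperature.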

Assay [18] can be described thus: qHTS assay to identify small molecule antagonists of the sonic hedgehog signaling (Shh) pathway (AID 1259369; calls by dose curve; further: nearly all actives have a fitted effect of over 45% in size; further: potency means the concentration at half of the fitted maximal effect). The procedure, abridged:
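NIH/3T3-derived Gli1-Luc reporter cells plated 4 h, dosed with compound, then stimulated with conditioned medium for 24 h at 37 C. Firefly luciferase luminescence read after 30 min with detection reagent at room temperature.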

Consider `CCCC[n+]1ccccc1`, for which the Potency result in assay [1], in assay [2], in [3], in assay [4], in assay [5] and in [6] was “inactive” throughout. Further, the Potency entry in [7], in [8], in assay [9], in assay [10], in [11] and in assay [12] was “inactive” throughout. The Potency entry in assay [13], in assay [14], in assay [15], in assay [16] and in assay [18] was “inactive” in each case. Moreover, the compound was called inactive in assay [17].

On to `O=C(O)c1ccccc1O`, for which the Potency result in assay [1], in assay [2], in assay [3], in assay [4], in [5] and in assay [6] was “inactive” throughout. The Potency entry in [7], in [8], in assay [9], in assay [10], in [11] and in [12] was “inactive” throughout. For the same compound, the Potency entry in assay [13], in assay [14], in assay [15], in assay [16] and in [18] was “inactive” throughout. Besides, the compound was classed as inactive in [17].

In the case of `CCCC[N+]1(C)CCCC1`, the Potency result in assay [1], in [2], in assay [3], in [4], in assay [5] and in assay [6] was “inactive” throughout. Besides, the Potency result in [7], in assay [8], in assay [9], in [10], in assay [11] and in assay [12] was “inactive” each time. In addition, the Potency result in assay [13], in [14], in assay [15], in assay [16] and in assay [18] was “inactive” throughout. For the same compound, the outcome in [17] was inactive.

For `COc1ccccc1N`, the Potency result in [1], in assay [2], in [3], in assay [4], in assay [5] and in assay [6] was “inactive” each time. Further, the Potency result in [7], in assay [8], in assay [9], in assay [10], in assay [11] and in [12] was “inactive” each time. For the same compound, the Potency entry in assay [13], in [14], in [15], in assay [16] and in [18] was “inactive” in each case. For the same compound, the result in [17] was inactive.

As for `CCCC[n+]1cccc(C)c1`, the Potency result in assay [1], in assay [2], in assay [3], in assay [4], in [5] and in assay [6] was “inactive” throughout. The Potency result in assay [7], in assay [8], in [9], in assay [10], in [11] and in assay [12] was “inactive” in each case. Besides, the Potency entry in assay [13], in assay [14], in assay [15], in assay [16] and in assay [18] was “inactive” each time. The call in [17] was inactive.

On to `CCCCCCCCCCCCCC[P+](CCCCCC)(CCCCCC)CCCCCC`, for which the Potency in [1] is 12.4 µM (active) and 19.7 µM (active); in assay [3], 12.4 µM (active) and 17.5 µM (active); in assay [4], 19.6 µM (active) and 22.1 µM (active) and inactive; in assay [5], 13.9 µM (active) and 19.7 µM (active) and inactive; in [6], 5.52 µM (active) and 6.22 µM (active) and 3.46 µM (active); in assay [7], 12.4 µM (active) and 17.5 µM (active). In addition, the Potency in [10] is 19.6 µM (active) and 22.1 µM (active) and inactive; in assay [12], 9.73 µM (active) and 13.8 µM (active); in assay [14] it was 34.5 µM (active) and 69.1 µM (active) and inactive; in assay [15], 13.7 µM (active) and 21.9 µM (active) and inactive; in assay [16], 15.4 µM (active) and 54.9 µM (active) and inactive; in assay [18], 1.09 µM (active) and 1.1 µM (active) and 769 nM (active). For the same compound, the Potency result in assay [2], in [9] and in assay [13] was “inactive” in each case. Moreover, in assay [17], the result was inactive.

Take `O=C(O)CC(O)(CC(=O)O)C(=O)O`: the Potency entry in [1], in assay [2], in [3], in [4], in assay [5] and in [6] was “inactive” throughout. The Potency result in [7], in assay [8], in assay [9], in assay [10], in assay [11] and in assay [12] was “inactive” each time. The Potency entry in [13], in assay [14], in assay [15], in [16] and in assay [18] was “inactive” each time. The result in assay [17] was inactive.

Regarding `CCCC[n+]1ccccc1C`, the Potency result in assay [1], in assay [2], in assay [3], in assay [4], in assay [5] and in assay [6] was “inactive” throughout. In addition, the Potency entry in [7], in assay [8], in assay [9], in [10], in [11] and in [12] was “inactive” throughout. The Potency entry in assay [13], in assay [14], in assay [15], in [16] and in assay [18] was “inactive” throughout. Further, the compound was called inactive in [17].

For the compound `CCCCCCCCCCCCCCCCn1cc[n+](C)c1`, the Potency entry is “inactive and 19.7 µM (active) and 24.6 µM (active)” in assay [1]; “inactive and 49.4 µM (active)” in [4]; “inactive and 49.4 µM (active) and 49.1 µM (active)” in [5]; “inactive and 55.4 µM (active) and 55.1 µM (active)” in assay [7]; “inactive and 55.4 µM (active) and 55.1 µM (active)” in assay [10]; “inactive and 34.7 µM (active) and 48.7 µM (active)” in assay [12]. The Potency entry in assay [2], in [9], in assay [13] and in assay [14] was “inactive” each time. In [17], the compound was classed as inactive.
